Screening results as filed in PubChem BioAssay.
Shown are actives, neighbours in structure and some others; about 11% of the full set was active somewhere.
ALOX12 inhib – qHTS Assay for Inhibitors of 12-hLO (12-human lipoxygenase). 0.12% of 150,000 active. purified 12-hLO, xylenol orange hydroperoxide absorbance. Potency, µM (highest dose often 57.1 µM), for inactives: at the highest dose activity change, negative = inhibition, most hits filed as inhibitors. Polyunsaturated fatty acid lipoxygenase ALOX12 (Homo sapiens), P18054; note: potency is the fitted concentration of half-maximal effect; nearly all actives have a fitted effect of over 55% in size
Target sequence (P18054 whole entry, looked up): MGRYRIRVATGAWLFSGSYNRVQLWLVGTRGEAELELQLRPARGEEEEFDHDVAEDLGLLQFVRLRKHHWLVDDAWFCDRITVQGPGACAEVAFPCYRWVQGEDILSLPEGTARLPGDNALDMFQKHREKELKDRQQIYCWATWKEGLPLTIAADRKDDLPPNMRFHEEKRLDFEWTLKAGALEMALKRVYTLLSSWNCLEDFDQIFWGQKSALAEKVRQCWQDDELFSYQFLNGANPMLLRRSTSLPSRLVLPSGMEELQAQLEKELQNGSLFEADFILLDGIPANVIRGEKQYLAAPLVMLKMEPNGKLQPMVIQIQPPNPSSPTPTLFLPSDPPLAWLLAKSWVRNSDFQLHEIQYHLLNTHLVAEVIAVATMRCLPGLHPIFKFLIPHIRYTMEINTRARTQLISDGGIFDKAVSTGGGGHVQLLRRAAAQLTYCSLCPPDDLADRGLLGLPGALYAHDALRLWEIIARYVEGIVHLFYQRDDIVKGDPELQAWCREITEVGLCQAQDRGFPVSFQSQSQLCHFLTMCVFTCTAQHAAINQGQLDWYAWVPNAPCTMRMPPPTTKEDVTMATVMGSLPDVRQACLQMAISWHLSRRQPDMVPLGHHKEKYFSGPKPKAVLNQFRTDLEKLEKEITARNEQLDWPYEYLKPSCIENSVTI
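Xylenol orange chromogenic assay: hydroperoxide from 12hLO oxidises Fe(II), giving red-shifted Fe(III)-XO absorbance. Conditions: 150 nM enzyme, 40 uM arachidonic acid, 25 mM Hepes pH 7.0, 0.01% Triton X-100, 30 min, room temperature.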
ALDH1A1 inh – qHTS Assay for Inhibitors of Aldehyde Dehydrogenase 1 (ALDH1A1) | Purified ALDH1A1, NADH fluorescence, propionaldehyde substrate | Potency, µM (highest dose often 75.3 µM), for the others: at the highest dose activity, negative = inhibition, usual class: inhibitors | Aldehyde dehydrogenase 1A1 (Homo sapiens), P00352 | 7.3% of 220,000 active | AID 1030, 2008; active = well fitted inhibition curve with a large enough effect, not every such curve was filed as active; inconclusive = small, poorly fitted or top-dose-only effect, or another doubt; inactive = no such curve, though single readings can be large or run the other way;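 note: potency is the fitted concentration of half-maximal effect; plate controls were no enzyme wells and a reference inhibitor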
HPGD inh – qHTS Assay for Inhibitors of HPGD (15-Hydroxyprostaglandin Dehydrogenase). Potency, µM, inactives show at the top dose activity change, negative = inhibition, actives largely listed as inhibitors. AID 894, 2007. purified HPGD, NADH fluorescence kinetic, PGE2 substrate. 15-hydroxyprostaglandin dehydrogenase [NAD(+)] (Homo sapiens), P15428. 4.3% of 150,000 active; active = well fitted inhibition curve with a large enough effect, not every such curve was filed as active; inconclusive = small, poorly fitted or top-dose-only effect, or another doubt; inactive = no such curve, though single readings can be large or run the other way; note: potency is the fitted concentration of half-maximal effect
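20 nM HPGD preincubated 15 min at room temperature with compound in 50 mM Tris-HCl pH 8, 0.01% Tween 20. Started with 1 mM NAD+ and 30 uM prostaglandin E2; NADH fluorescence (360/450 nm) read 5 times over 30-s intervals, last minus first.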
PNC assembly inh – High Content Assay for Compounds that inhibit the Assembly of the Perinucleolar Compartment; activity change (PNC), negative = inhibition, % at 10 µM; AID 2417, 2010; 3.1% of 140,000 active; PC3M PTB-GFP, PNC prevalence imaging, 16 h; hits give low values;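 active = readout at or below -70, meaning at least 70% loss of cells showing the perinucleolar compartment, a nuclear body marking cancer cells; inconclusive = readout between -30 and a set limit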;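 note: plate controls were DMSO wells for no effect and camptothecin positive control wells for full effect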
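Compounds are pinned in duplicate onto adhered PC3M cells stably expressing GFP-tagged PTB and incubated 16 h at 37 C. Cells are then fixed, nuclei stained with Hoechst, and PNC-positive cells counted.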
IMPase inh – qHTS Assay for Identifying the Cell-Membrane Permeable IMPase Inhibitors | CHO-M1 cells, IP1 accumulation, HTRF TR-FRET ratio | inhibition (IP1 accumulation), % at 46.1 µM | 120,000 tested, under 10 active | AID 901, 2007; active = well fitted curve in the direction sought with a large enough effect in the signal ratio, not every such curve was filed as active; inconclusive = small, poorly fitted or top-dose-only effect, or a change in a side signal; inactive = no such curve, though single readings can be large or run the other way; the % refers to the signal ratio;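 note: cells stimulated with carbachol in lithium chloride buffer; plate controls were DMSO basal wells for no effect and reference inhibitor wells for full effect; higher means more IMPase inhibition seen as more IP1 and lower FRET ratio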
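CHO-M1 cells (CHO stably expressing M1 receptor), compound up to 46 uM final, stimulated with carbachol (50 uM as added) in buffer with 50mM LiCl, pH 7.4, 30 min at 37C. Cytosolic IP1 read by TR-FRET; AC50 from Hill fits.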
IMPase Li inh – qHTS Assay for Identifying the Cell-Membrane Permeable IMPase Inhibitors: Potentiation with Lithium; CHO-M1 cells, IP1 TR-FRET (IP-One), carbachol + lithium; Potency, µM (series often up to 59.4 µM), for inactives: at the top dose activity, negative = IMPase inhibition, usual class: inhibitors; 0.35% of 210,000 active;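 note: IP1 builds up when IMPase is blocked and the TR-FRET signal falls; potency is the fitted concentration of half-maximal effect; plate controls were basal vehicle for no effect and high inhibitor control for full effect; nearly all actives have a fitted effect of over 50% in size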
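Lithium-sensitised IP1 accumulation assay; M1-expressing CHO cells treated 30 min at 37C with compound. Competitive antibody detection by time-resolved FRET followed a 10 min room-temperature lysis step.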
* marks the source's active call; other numbers are inactive results; [ ] = dose if it differs, or a comment. Unless noted, calls come from the whole dose curve; as a rule, active = well fitted curve in the direction sought with a large enough effect; inconclusive = small, poorly fitted or top-dose-only effect, or another doubt; inactive = no such curve, though single readings can be large; an effect the other way counts as inactive or inconclusive. Unless noted, % is set by controls: 0 for no effect and ±100 for the full control effect.

C[N+](C)(C)CC(=O)N/N=C\c1ccncc1 was read as ALOX12 inhib -3%[11.4 µM], ALDH1A1 inh -4%[13.5 µM], HPGD inh -7% and IMPase Li inh -15%.
Screening CCOC(=O)c1cccc(NC(=O)CSc2nnc(-c3ccoc3C)n2CCOC)c1 returned ALOX12 inhib 11%, ALDH1A1 inh 20µM*, HPGD inh -14%, PNC assembly inh inconclusive, IMPase inh 15 and IMPase Li inh 4%[38.3 µM].
COC(=O)C1(C(=O)OC)CC(CO)C(=O)[C@H]1c1ccccc1 (stereo not given in full) was read as ALOX12 inhib 1%, ALDH1A1 inh 16%, HPGD inh -3% and IMPase Li inh 17%.
Screening COc1ccc(CNC(=O)c2c(-c3cc(Cl)c(OC)c(Cl)c3)noc2C)cc1 returned ALOX12 inhib -4%, ALDH1A1 inh 0.045µM*, HPGD inh -7%, PNC assembly inh 22, IMPase inh 2 and IMPase Li inh inconclusive.
For Cc1ccc(S(=O)(=O)Oc2ccc(/C=C(/NC(=O)c3ccccc3)C(=O)O)cc2)cc1 the results were ALDH1A1 inh 13µM* and IMPase Li inh -6%.
`COC(=O)c1ccccc1NC(=O)CN1CCC(NC(=O)c2ccccc2C)CC1` gave ALOX12 inhib -4%, ALDH1A1 inh 20µM*, HPGD inh -4%, PNC assembly inh -3, IMPase inh 9 and IMPase Li inh 4%[38.3 µM].
For Cc1nn(CCO)c2nc(-c3cccs3)cc(C(F)(F)F)c12 the results were ALOX12 inhib 3%, ALDH1A1 inh inconclusive, HPGD inh inconclusive, PNC assembly inh -11 and IMPase Li inh -4%.
For Cc1cc(C)n2cc(CSCc3ccccc3)nc2n1 the results were ALOX12 inhib 6%, ALDH1A1 inh inconclusive, HPGD inh inconclusive, PNC assembly inh -89*, IMPase inh -3 and IMPase Li inh -7%.
`CCOC(=O)C1=C(C)N=c2s/c(=C\c3ccc(OCC(=O)O)cc3)c(=O)n2C1c1ccc(OC(C)C)cc1` (stereo not given) gave ALOX12 inhib -6%, ALDH1A1 inh 8%, HPGD inh 4.5µM*, PNC assembly inh -1 and IMPase Li inh 7%.
For O=C(O)c1cnc2ccccc2n1 the results were ALOX12 inhib -6%, ALDH1A1 inh 25µM*, HPGD inh inconclusive, PNC assembly inh 22, IMPase inh -4 and IMPase Li inh -13%[38.3 µM].
COc1ccc(C2C(Oc3ccccc3)C(=O)N2c2cc(C)ccc2C)cc1OC (stereo not given) was read as ALOX12 inhib -1%, ALDH1A1 inh 0%, HPGD inh -10%, PNC assembly inh -89*, IMPase inh 3 and IMPase Li inh 22%[38.3 µM].
O=C(OCn1ncc(Cl)c(Cl)c1=O)c1ccccc1Cl was read as ALOX12 inhib 0%, ALDH1A1 inh 2µM*, HPGD inh -28%, PNC assembly inh 56, IMPase inh -14 and IMPase Li inh 6%[38.3 µM].
Screening CC(=O)N(C)C1=C(O)c2ccccc2C(=O)C1=O returned ALOX12 inhib -4%, ALDH1A1 inh inconclusive, HPGD inh -16%, PNC assembly inh 60, IMPase inh -12 and IMPase Li inh -4%[38.3 µM].
`COc1ccccc1C(CC(=O)N1CCCC1)c1ccc2c(c1)OCO2` (stereo not given) gave ALDH1A1 inh 8% and IMPase Li inh 4%.
Cc1ccc(NC(=O)CN2C(=O)S/C(=C\c3ccc(-c4cccc(C(=O)O)c4C)o3)C2=O)cc1C was read as ALDH1A1 inh -15% and IMPase Li inh -4%.
